According to the supplement of paper PMC10681739:

Each sequence was assayed against T1, ETS1 (UniProt P14921) (assay: ETS1 binding intensity (PBM fluorescence), ETS1 alone (arbitrary fluorescence units); higher = stronger binding). Settings: ETS1 concentration 1 nM; RUNX1 concentration 0 nM.
T1 sequence: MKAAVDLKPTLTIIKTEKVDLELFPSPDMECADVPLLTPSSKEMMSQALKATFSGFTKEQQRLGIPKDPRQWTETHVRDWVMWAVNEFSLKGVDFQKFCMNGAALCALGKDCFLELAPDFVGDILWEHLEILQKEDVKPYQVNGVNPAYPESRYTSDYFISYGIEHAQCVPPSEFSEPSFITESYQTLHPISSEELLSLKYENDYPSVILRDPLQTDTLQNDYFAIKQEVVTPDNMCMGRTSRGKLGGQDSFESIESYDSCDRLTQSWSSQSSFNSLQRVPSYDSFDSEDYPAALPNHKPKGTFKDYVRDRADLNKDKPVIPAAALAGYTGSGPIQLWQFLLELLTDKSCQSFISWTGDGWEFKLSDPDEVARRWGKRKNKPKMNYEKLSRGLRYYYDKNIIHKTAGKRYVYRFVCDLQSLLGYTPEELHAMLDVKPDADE

Row | Sequence | ETS1 binding intensity
1 | CAGAGGCCCGGCCTCTTCCGCCACAACTCCGGCCCG | 492
2 | ATTACATCCGGGCTCCGCGACACGCCCGAACCACAA | 549
3 | GTGACCCAATACTTCCTGCCACAATACTGAGAACTC | 841
4 | TACCACCTCAGGATGTCTGAACCACATGCAAGCAGG | 439
5 | TCCAGGATGTGCTGAACCTCCAGAAACCACCGGCTT | 436
6 | GTACGCTCTTCACTTCCCGTACCCGCGCCCGGCAGG | 609
7 | TGCTTCCGGCGGGCGCTTGCTCCCCGCGGTCCGCAC | 657
8 | GGGGCGCTGCGCAGGAAGCCGCAGTCCCTCTGCGGA | 930
9 | GACGCATAAACAGGAAGGCCTGCGGGAGGGCCCGCC | 855
10 | TGGTGTGACCAGGATGTGAACCGCGGCAAGCTGCCT | 995
11 | GGCGGCCTCAACTTCCGCGGTGGGACTCCGGAGCAG | 503
12 | GAGCACAGGAAAAGCTGGTGCCAACCACAAGTGCTT | 368
13 | TGAGGAAGTGTAAGTCACAATAAGAAGCCACATATA | 564
14 | GCTTACGTCACGTCCGGCGCCTGCGGCCCACCCCTC | 592
15 | TTCTGGACATGCTTCCTGTGGCTTCTCTCCTGCGCT | 845
16 | CCATGCGCTGCTTCCTTCCACTTACCGCCCTCGCAC | 523
17 | CAAAGCAACCCAAGGGGATGTGGTCACTGGGGTGAG | 413
18 | CATGAGAAACATCCTGCCCAACCACCTGACTACAAG | 492
19 | TGGTCCACCCGGCGGAACTCGCGGTCCCGGCAGGCA | 520
20 | GCAGAAGGAAGTGTGGCTTGGCGCGGTGGCTCACAC | 475

Row | Sequence | ETS1 binding intensity
21 | TGTTGGCTGTCCTCCGGAAACCCGCGCCTGGGTCGC | 1820
22 | CCAAAAAGGAAGGAAACCAGAAAGCCACAGAATGGT | 487
23 | GACTGCGCCGGACGCGCCAGCCCTGCGGGATGACGT | 650
24 | CCGACCTTAACGACATCCTGCGGCTCAGCGTGGAGG | 489
25 | TCACCCTCTCACTTCCTGCGGGTCCCAGGCTCAGGC | 896
26 | CTGGCTACAGGAAAAACAAAGTCAAACCACAGCACT | 473
27 | GGCCGGAAGCGCTCTCGTTGGCCCTGCGGCGCTGGA | 2120
28 | CCAGGATGTAGTTTGGCCACTATTGAGTGGTTTGTT | 448
29 | TAGAAAAGGAAGCAGGGTAGGTGTGGTATCTGGGTC | 587
30 | TGGATGGCGGCGGATACTGCCCATGCCGCAAGGCCG | 464
31 | CTGTCCACATAAGGAAGTTGGGACCACAAGGTCTTT | 870
32 | CAGTGGCTTCCTCCCCACCTCCTACCACATTCAATG | 517
33 | CCGCCCTCCACCGAGTTCCGGCCACAGAGCGGGCCC | 536
34 | GGCCGGAAAGGGTCTTGAGAGGAGGTGGTTGCCTTA | 633
35 | GACCTGACAACATCCTGGCGCAGTGGGTTGGCCCTG | 496
36 | ATGCGAGTCTGCTTCCTGCCACAAATCACAATTTGA | 665
37 | TGAATATTCTTCCGCACGTACCCACATGGCTCACTT | 486
38 | GCAGGAAATGACGTCAGACCTCACTGCGGGTCTGAG | 853
39 | ACCTCTTCCGAGACCCAAAATGCGCGGTCTGGAGAG | 448
40 | TGCTGTTTCCTCTGCTGCCGAAGCGGTTTCTTCCAC | 443

Each sequence was assayed against T1, ETS1 (assay: ETS1 binding intensity (PBM fluorescence) in presence of RUNX1, normalised to ETS1-only experiment (arbitrary fluorescence units); higher = stronger binding). Settings: ETS1 concentration 1 nM; RUNX1 concentration 25 nM.

Row | Sequence | ETS1 binding intensity
41 | CAGAGGCCCGGCCTCTTCCGCCACAACTCCGGCCCG | 356
42 | ATTACATCCGGGCTCCGCGACACGCCCGAACCACAA | 427
43 | GTGACCCAATACTTCCTGCCACAATACTGAGAACTC | 702
44 | TACCACCTCAGGATGTCTGAACCACATGCAAGCAGG | 571
45 | TCCAGGATGTGCTGAACCTCCAGAAACCACCGGCTT | 684
46 | GTACGCTCTTCACTTCCCGTACCCGCGCCCGGCAGG | 634
47 | TGCTTCCGGCGGGCGCTTGCTCCCCGCGGTCCGCAC | 762
48 | GGGGCGCTGCGCAGGAAGCCGCAGTCCCTCTGCGGA | 1210
49 | GACGCATAAACAGGAAGGCCTGCGGGAGGGCCCGCC | 948
50 | TGGTGTGACCAGGATGTGAACCGCGGCAAGCTGCCT | 992
51 | GGCGGCCTCAACTTCCGCGGTGGGACTCCGGAGCAG | 445
52 | GAGCACAGGAAAAGCTGGTGCCAACCACAAGTGCTT | 1130
53 | TGAGGAAGTGTAAGTCACAATAAGAAGCCACATATA | 519
54 | GCTTACGTCACGTCCGGCGCCTGCGGCCCACCCCTC | 506
55 | TTCTGGACATGCTTCCTGTGGCTTCTCTCCTGCGCT | 598
56 | CCATGCGCTGCTTCCTTCCACTTACCGCCCTCGCAC | 331
57 | CAAAGCAACCCAAGGGGATGTGGTCACTGGGGTGAG | 1800
58 | CATGAGAAACATCCTGCCCAACCACCTGACTACAAG | 511
59 | TGGTCCACCCGGCGGAACTCGCGGTCCCGGCAGGCA | 397
60 | GCAGAAGGAAGTGTGGCTTGGCGCGGTGGCTCACAC | 405

Row | Sequence | ETS1 binding intensity
61 | TGTTGGCTGTCCTCCGGAAACCCGCGCCTGGGTCGC | 1930
62 | CCAAAAAGGAAGGAAACCAGAAAGCCACAGAATGGT | 1200
63 | GACTGCGCCGGACGCGCCAGCCCTGCGGGATGACGT | 801
64 | CCGACCTTAACGACATCCTGCGGCTCAGCGTGGAGG | 437
65 | TCACCCTCTCACTTCCTGCGGGTCCCAGGCTCAGGC | 790
66 | CTGGCTACAGGAAAAACAAAGTCAAACCACAGCACT | 929
67 | GGCCGGAAGCGCTCTCGTTGGCCCTGCGGCGCTGGA | 2800
68 | CCAGGATGTAGTTTGGCCACTATTGAGTGGTTTGTT | 502
69 | TAGAAAAGGAAGCAGGGTAGGTGTGGTATCTGGGTC | 575
70 | TGGATGGCGGCGGATACTGCCCATGCCGCAAGGCCG | 532
71 | CTGTCCACATAAGGAAGTTGGGACCACAAGGTCTTT | 1350
72 | CAGTGGCTTCCTCCCCACCTCCTACCACATTCAATG | 467
73 | CCGCCCTCCACCGAGTTCCGGCCACAGAGCGGGCCC | 547
74 | GGCCGGAAAGGGTCTTGAGAGGAGGTGGTTGCCTTA | 519
75 | GACCTGACAACATCCTGGCGCAGTGGGTTGGCCCTG | 420
76 | ATGCGAGTCTGCTTCCTGCCACAAATCACAATTTGA | 686
77 | TGAATATTCTTCCGCACGTACCCACATGGCTCACTT | 337
78 | GCAGGAAATGACGTCAGACCTCACTGCGGGTCTGAG | 1010
79 | ACCTCTTCCGAGACCCAAAATGCGCGGTCTGGAGAG | 328
80 | TGCTGTTTCCTCTGCTGCCGAAGCGGTTTCTTCCAC | 400
